Measured values: PubChem BioAssay (NCI)
The panel holds about 83,000 compounds, 20% with a hit somewhere; the sample as a whole holds those more often.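 48-hour exposure, single concentration, 96-well plates; percent growth endpoint where 0 means no net growth. Active: below 10.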 Unmarked numbers belong to inactive results. Activity calls are given as the source filed them.

Key:
Assay in all cases: NCI-60 one-dose screen, 48 h (100 = growth as untreated, 0 = no growth, -100 = all killed)
[1] = tested on: SK-MEL-2 melanoma; settings: 10 µM unless noted
[2] = tested on: EKVX NSCLC; settings: 10 µM unless noted
[3] = tested on: UO-31 renal; settings: 10 µM unless noted
[4] = tested on: TK-10 renal; settings: 10 µM unless noted
[5] = tested on: ACHN renal; settings: 10 µM unless noted
[6] = tested on: A498 renal; settings: 10 µM
[7] = tested on: HL-60(TB) leukemia; settings: 10 µM unless noted
[8] = tested on: CCRF-CEM leukemia; settings: 10 µM unless noted
[9] = tested on: CAKI-1 renal; settings: 10 µM unless noted
[10] = tested on: SN12C renal; settings: 10 µM unless noted

CC(=O)[C@H]1CC[C@H]2[C@@H]3CC[C@H]4C[C@H](N)CC[C@]4(C)[C@H]3CC[C@]12C
growth [1]: 89.8% | growth [2]: 76.9% | growth [3]: 63.1% | growth [4]: 82.6% | growth [5]: 82.9% | growth [6]: 78.6% | growth [7]: 63.4% | growth [8]: 102%

C#Cc1ccc2c(c1)C(c1ccccc1F)=NCC(=O)N2C
growth [1]: 19.4% | growth [2]: 48.9% | growth [3]: 72.5% | growth [4]: 75.5% | growth [5]: 56.9% | growth [9]: 55.1% | growth [6]: 19.2% | growth [7]: 10.2% | growth [8]: 58.8%

O=C1C(=Cc2cn(Cc3ccccc3)c3ccccc23)C(=O)N(Cc2ccccc2)C(=O)N1Cc1ccccc1
growth [1]: 83.9% | growth [2]: 97.5% | growth [3]: 73.3% | growth [4]: 40.7% | growth [5]: 86.2% | growth [9]: 94.6% | growth [6]: -95.7% (active) | growth [7]: 96.4% | growth [8]: 118%

O=C1C(N2CC2)=C(N2CC2)C(=O)C(N2CC2)=C1N1CC1
growth [1]: -24.2% (active) | growth [2]: 22.9% | growth [3]: -56.2% (active) | growth [4]: 2.35% (active) | growth [9]: 7.04% (active) | growth [6]: -75.4% (active) | growth [7]: 21.8% | growth [8]: 39.2%

CC1(C)[C@H](O)[C@H](F)C[C@@]2(C)Oc3ccc(C(=O)Nc4ccc5c(c4)NC(=O)C54CCN(CCCCC#N)CC4)cc3C[C@H]12
growth [1]: 28.8% | growth [2]: 82.1% | growth [3]: 31.5% | growth [4]: 59.1% | growth [5]: 43.1% | growth [9]: 56.5% | growth [7]: 30.5% | growth [8]: 13.8%

CC(=O)O[C@H]1C(=O)[C@@]2(C)[C@H]([C@H](OC(=O)c3ccccc3)[C@]3(O)C[C@H](OC(=O)[C@H](OC(=O)OC[C@@H]4COC(C)(C)O4)[C@@H](NC(=O)c4ccccc4)c4ccccc4)C(C)=C1C3(C)C)[C@]1(OC(C)=O)CO[C@@H]1C[C@@H]2O
growth [1]: 24.3% | growth [2]: 29.1% | growth [3]: 34.1% | growth [4]: 26% | growth [5]: 36.2% | growth [9]: 27.4% | growth [6]: 13.4% | growth [7]: 4.01% (active) | growth [8]: 17.8%

C[C@]12CCc3sc(NCCc4ccccc4)nc3C1=CC[C@@H]1[C@@H]2CC[C@]2(C)C(=O)CC[C@@H]12
growth [1]: 92.1% | growth [2]: 92.4% | growth [3]: 50.4% | growth [4]: 91.3% | growth [5]: 73.8% | growth [9]: 73.5% | growth [6]: 86.9% | growth [7]: 1.45% (active) | growth [8]: 8.44% (active)

C=CCCCCCCCCC(=O)[O-].C=CCCCCCCCCC(=O)[O-].[Zn+2]
growth [1]: 111% | growth [2]: 98.7% | growth [10]: 101% | growth [4]: 115% | growth [5]: 101% | growth [9]: 90% | growth [6]: 92.7% | growth [7]: 95.1% | growth [8]: 104%

Nc1ncnc2n[nH]nc12
growth [1]: 12.5% | growth [2]: 66.7% | growth [3]: 35.9% | growth [4]: 61% | growth [5]: 46.5% | growth [9]: 40.1% | growth [6]: 51.4% | growth [8]: 80.7%

Nc1c(F)cc(-c2nc3cc(F)ccc3[se]2)cc1F
growth [1]: 107% | growth [2]: 47.6% | growth [3]: 60.2% | growth [4]: 27.7% | growth [5]: 68.7% | growth [6]: 38.9% | growth [7]: 83.5% | growth [8]: 88.7%

COc1ccc(C(O)(C(=O)O)c2ccc(OC)cc2)cc1
growth [1]: 78.8% | growth [2]: 85% | growth [3]: 87.6% | growth [4]: 88.2% | growth [5]: 85.8% | growth [9]: 100% | growth [6]: 95.3% | growth [7]: 96.9% | growth [8]: 79.8%

CCCC[C@H](NC(=O)[C@H]1CCCCN1C)C(=O)N(C)[C@H](C[C@@H](OC(C)=O)c1nc(C(=O)N[C@@H](Cc2ccccc2)C[C@H](C)C(=O)OCC)cs1)C(C)C
growth [1]: 11.8% | growth [2]: 47.8% | growth [3]: 31.9% | growth [4]: -7.07% (active) | growth [5]: 13.5% | growth [6]: -11.9% (active) | growth [8]: 8.81% (active)

CCCC[C@H](NC(=O)[C@H]1CCCN1C)C(=O)N(C)[C@H](C[C@@H](OC(C)=O)c1nc(C(=O)N[C@@H](Cc2ccccc2)C[C@H](C)C(=O)OCC)cs1)C(C)C
growth [1]: 52% | growth [2]: 41.3% | growth [3]: 40.2% | growth [4]: 16.4% | growth [5]: 17.5% | growth [6]: -11.7% (active) | growth [7]: -28.7% (active) | growth [8]: 11.1%

Cc1c(C)c([N+](=O)[O-])c(C)c(C)c1[N+](=O)[O-]
growth [1]: 90.8% | growth [2]: 98.7% | growth [3]: 106% | growth [4]: 107% | growth [5]: 106% | growth [9]: 91.3% | growth [6]: 94.3% | growth [7]: 109% | growth [8]: 99.1%

COc1cc([C@@H]2c3cc4c(cc3[C@H](OC(C)=O)[C@H]3COC(=O)[C@@H]23)OCO4)cc(OC)c1OC
growth [1]: 40.2% | growth [2]: 33.1% | growth [3]: 38.9% | growth [4]: 41.8% | growth [5]: 29.8% | growth [6]: -15.7% (active) | growth [7]: -1.71% (active) | growth [8]: 22.6%

c1ccc(CSC(c2ccccc2)c2ccccc2)cc1
growth [1]: 114% | growth [2]: 117% | growth [3]: 92.2% | growth [4]: 123% | growth [9]: 96.7% | growth [6]: 123% | growth [7]: 68.5% | growth [8]: 117%

CC[CH2][Sn]([Cl])([Cl])[CH2]CC
growth [1]: 52.4% | growth [2]: 104% | growth [3]: 76.6% | growth [4]: 56.8% | growth [5]: 76.3% | growth [9]: 64.1% | growth [6]: 47.4% | growth [7]: 54.9% | growth [8]: 10%

C/C(CC(C)(C)N1CC1)=N\NC(=O)Nc1cccc2ccccc12
growth [1]: 72.9% | growth [2]: 78.5% | growth [3]: 57.9% | growth [4]: 61.3% | growth [5]: 42.3% | growth [9]: 28.9% | growth [6]: 59.3% | growth [7]: 77.6% | growth [8]: 82.3%

CCC[CH2][Sn]([CH2]CCC)([CH2]CCC)[O]c1ccc(Cl)cc1Cl
growth [1]: -66.9% (active) | growth [2]: -51.7% (active) | growth [3]: -85.3% (active) | growth [4]: -91.7% (active) | growth [9]: -56.6% (active) | growth [6]: -98.1% (active)

O=c1[nH]c2ccc([N+](=O)[O-])cc2c(=O)o1
growth [1]: 111% | growth [2]: 107% | growth [3]: 90.7% | growth [4]: 104% | growth [5]: 93.3% | growth [8]: 96.1%

COc1ccc2c(c1)c(-c1nc(-c3c[nH]c4ncccc34)cs1)cn2CCCCN1CCCCC1
growth [1]: -53.2% (active) | growth [2]: 49.4% | growth [3]: -87.6% (active) | growth [4]: -16.6% (active) | growth [5]: -92.2% (active) | growth [6]: 58.2% | growth [7]: -69.8% (active) | growth [8]: -38.7% (active)

OCc1ccc2c(c1)OCO2
growth [1]: 99.5% | growth [2]: 96.3% | growth [3]: 88% | growth [4]: 91.7% | growth [9]: 93.2% | growth [6]: 111% | growth [7]: 96.1% | growth [8]: 102%

CCC(O)(CN)c1ccccc1 (stereo not drawn)
growth [1]: 97.7% | growth [2]: 98.3% | growth [3]: 89.7% | growth [4]: 101% | growth [5]: 105% | growth [6]: 86.7% | growth [7]: 101% | growth [8]: 90.1%

CC[C@H](C)[C@H](NC(=O)c1nccn1C)C(=O)N(C)[C@H](C[C@@H](OC(C)=O)c1nc(C(=O)N[C@@H](Cc2ccccc2)C[C@H](C)C(=O)OC)cs1)C(C)C
growth [1]: 28.5% | growth [2]: 52.8% | growth [3]: 47.3% | growth [4]: 41.9% | growth [5]: 42.3% | growth [9]: 33.8% | growth [6]: -9.78% (active) | growth [7]: -43.5% (active) | growth [8]: 15.9%

COC(=O)C12CC(NC(=O)c3csc([C@@H](C[C@H](C(C)C)N(C)C(=O)[C@@H](NC(=O)[C@H]4CCCCN4C)C(C)C)OC(C)=O)n3)(C1)C2
growth [1]: 28.5% | growth [2]: 44% | growth [3]: 44.4% | growth [4]: 56.5% | growth [5]: 22.9% | growth [6]: -1.32% (active) | growth [7]: -38.9% (active) | growth [8]: 8.23% (active)

Cc1c(NS(=O)(=O)c2ccccc2)ccc([N+](=O)[O-])c1Cl
growth [1]: 65.1% | growth [2]: 65.3% | growth [3]: 45.1% | growth [4]: 77% | growth [9]: 47.8% | growth [6]: 59.3% | growth [8]: 64.3%

CCCCC1(CCC)C(=O)NC(=S)NC1=O
growth [1]: 91.2% | growth [2]: 102% | growth [3]: 85.7% | growth [4]: 118% | growth [5]: 94.8% | growth [9]: 97.2% | growth [6]: 129% | growth [8]: 115%

C/C(=C\c1cc(C(F)(F)F)nn1CCNC(=O)OC(C)(C)C)[C@@H]1C[C@@H]2O[C@]2(C)CCC[C@H](C)[C@H](O)[C@@H](C)C(=O)C(C)(C)[C@@H](O)CC(=O)O1
growth [1]: 75.1% | growth [2]: 65% | growth [3]: 49.5% | growth [4]: 69.2% | growth [9]: 47.1% | growth [6]: 49.3% | growth [7]: 14.1% | growth [8]: 67.2%
